Each structure is given as a SMILES string. Hit rate of the full screen: of about 65,000 compounds, about 65 (0.1%) showed an effect of 50% or more. Many of the other results were omitted from the sample, so strong results are more common in it than they were.

Sequence of Tryptophan--tRNA ligase (Mycobacterium tuberculosis (strain ATCC 25618 / H37Rv)) (P9WFT3 whole entry): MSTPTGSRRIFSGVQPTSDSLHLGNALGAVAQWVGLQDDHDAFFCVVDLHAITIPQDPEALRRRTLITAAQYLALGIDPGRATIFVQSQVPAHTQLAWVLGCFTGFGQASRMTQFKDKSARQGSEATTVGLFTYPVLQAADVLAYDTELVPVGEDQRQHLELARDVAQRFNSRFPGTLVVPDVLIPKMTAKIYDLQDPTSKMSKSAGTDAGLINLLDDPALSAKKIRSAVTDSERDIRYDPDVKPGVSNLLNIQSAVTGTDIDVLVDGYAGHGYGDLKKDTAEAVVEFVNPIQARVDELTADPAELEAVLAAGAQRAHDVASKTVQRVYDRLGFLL

The assay has as its target Tryptophan--tRNA ligase (Mycobacterium tuberculosis (strain ATCC 25618 / H37Rv)) (UniProt P9WFT3). As to the kind of experiment: Biochemical assay for Mt-TrpRS. Further details: scale not given: direction of the effect not stated beside the values. Particulars: 10 µM. The assay is classed as functional.
`Cc1ccc(-c2nnc(CN3CCCCC3Cn3cncn3)o2)cc1` (configuration not stated): the Percent Effect was 3.48%. As for `O=C1C[C@H]2[C@@H](CCN2C(=O)c2ccoc2)N1CCN1CCOCC1`, the Percent Effect is 2.55%.

Turning to `CC(C)CN(C)c1ccc(C(=O)N2CCCC2c2cnn(C)c2)cn1` (configuration not stated), the Percent Effect is 2.24%. With `c1ccc(-c2noc(CNC3CCCN(c4cccnn4)C3)n2)nc1` (configuration not stated) the figure was 1.43%; with `CCCN1CCCC2(CCN(Cc3noc(C4CCCC4)n3)C2)C1=O` (configuration not stated), 7.84%; with `CC(C(=O)NCc1ccc(N2CCCCC2)nc1)S(C)(=O)=O` (configuration not stated), -4.1%. As for `CC(NCc1c(C(C)C)nn(C)c1N1CCOCC1)C(=O)N(C)C` (configuration not stated), the figure is 71.4%; as for `Fc1cccc(-c2nc(CN3CCCC3Cn3cncn3)co2)c1` (configuration not stated), 10.9%; as for `Cc1nn(C)c2c(=O)n(CC(=O)NCCC3=CCCCC3)ccc12`, 2.33%. As for `CC(=O)c1cccc(NC(=O)N(CC(F)F)C2CC2)c1`, the figure is 4.27%. As to `Cc1ccc(N2C[C@@H]3CN(C(=O)c4ccccc4)CCO[C@@H]3C2)nn1`, the Percent Effect was 12.7%. With `Cc1ccc(CN2C[C@H](N3CCOCC3)[C@@H]3OCCC[C@@H]32)o1` the figure was -6.03%; with `CC(C)N1[C@@H](C(=O)NCCN(C)C)C[C@H]2CN(c3ncccn3)C[C@H]21`, 5.77%.

As for `CCn1cnnc1CNC(=O)NC(c1cccs1)C1CCCC1` (configuration not stated), the Percent Effect is 55.9%. With `Cc1cnn(CC2CCCCN2Cc2nc(N)c3ccccc3n2)c1` (configuration not stated) the figure was 1.18%; with `COc1c(CNC2CCN(c3ncccn3)CC2)c(C(C)C)nn1C`, 1.66%. As for `Cc1cc(CN2CCN(C(=O)NCc3ccoc3)CC2)no1`, the figure is -3.89%.

`CN1C(=O)CC(C(=O)O)C12CCN(Cc1ccc(Cl)c(Cl)c1)CC2` (configuration not stated): the Percent Effect was -7.74%.

`Cc1cccc(NCc2nc(C)ccc2O)c1`: the Percent Effect is 52.2%. With `Fc1ccccc1CO[C@@H]1C[C@H]2CN(c3ncccn3)CCN2C1`, the Percent Effect was -4.64%. For the molecule `Cc1ncc2c(n1)CN(CC(=O)Nc1cc(C)on1)CC2`, the Percent Effect is 0.514%.

On to `CN1C(=O)CC(C(=O)O)C12CCN(Cc1ccc(Cl)c(F)c1)CC2` (configuration not stated), for which the Percent Effect stood at 54.6%. Consider `CC(C)C(NC(=O)C1CC1)c1cc(O)nc(-c2cccnc2)n1` (configuration not stated), for which the Percent Effect turned out to be 2.42%.

For the molecule `Cc1cnn(CC2CCCN2Cc2nc(N)c3ccccc3n2)c1` (configuration not stated), the Percent Effect turned out to be 57.9%. As for `Cc1ccc(CNCc2nnc3n2CC(C(F)(F)F)CC3)o1` (configuration not stated), the figure is -0.327%; as for `CC(C(=O)NCc1ccc(N2CCCCCC2)nc1)S(C)(=O)=O` (configuration not stated), -1.98%. With `CCN1CCCN(c2ccc(-n3ccc(C)n3)nn2)CC1` the figure was 1.17%; with `c1coc(CN2CC[C@H]3O[C@@H](COCC4CC4)CC[C@H]32)c1`, -3.59%.

For the molecule `CCN(CC1CCOC1)C(=O)c1ccc(N2CCOCC2)c(F)c1` (configuration not stated), the Percent Effect was 18.7%.

For the molecule `COCCN1C[C@H]2CCN(C(=O)Nc3ccccc3C)CC[C@H]2S1(=O)=O`, the Percent Effect was determined as -4.45%. As for `CCc1nnc2n1CCN(Cc1csc(-c3ncccn3)n1)C2`, the figure is 1.94%; as for `Cc1ccc(-c2nc(CN3CCCC3Cn3cncn3)co2)cc1` (configuration not stated), -4.8%.

Regarding `CC(C)C(NC(=O)C1CCCC1)c1cc(O)nc(-c2cccnc2)n1` (configuration not stated), the Percent Effect is 65.2%. As for `N#Cc1cn[nH]c1NCc1cc(I)cc(I)c1O`, the figure is 3.89%; as for `CCn1c(C(=O)N2CCN(CC(C)O)CC2)cc2ccccc21` (configuration not stated), 0.24%; as for `Cn1ncc2c(N3CCCN4CCC[C@H]4C3)nc(C(C)(C)C)nc21`, 2.18%. With `Cc1nn(C)c(N2CCOCC2)c1CN[C@@H]1c2ccccc2C[C@@H]1O` the figure was -6.65%; with `CN(Cc1cnn(C)c1)C(=O)CN1CCCC(Cn2cncn2)C1` (configuration not stated), 85.4%.

As for `Cc1noc(CN(Cc2cccs2)C2CCS(=O)(=O)C2)n1` (configuration not stated), the Percent Effect turned out to be -5.5%.

Turning to `Cc1cnn(CC2CCCN2Cc2nc(C)c3ccccc3n2)c1` (configuration not stated), the Percent Effect is 0.13%.

Turning to `COCCc1noc(CN(C)C2CCCN(c3ccc(C)nn3)C2)n1` (configuration not stated), the Percent Effect was 0.711%. Consider `Cn1ccnc1CN1C(=O)CO[C@H]2CN(Cc3ccc(F)c(F)c3)C[C@H]21`, for which the Percent Effect turned out to be 2.2%. As for `CCn1c(C(=O)N2CCN(C(=O)NC(C)C)CC2)cc2ccccc21`, the figure is 0.24%; as for `O=C(O)CCC(=O)N1CCC(c2noc3cc(F)ccc23)CC1`, 1.33%. As for `CN(Cc1nnc2n1CCC2)C(=O)c1ccc2c(c1)OCCCO2`, the figure is 19.8%; as for `COCC1CC2(CCN(C(=O)c3ccc(F)c(Cl)c3)CC2)CO1` (configuration not stated), 54.8%; as for `CCNC(=O)N(C)C(c1cccc(F)c1)c1ccccn1` (configuration not stated), 2.8%. For `CCn1cnnc1C1CCN(C(=O)c2cc3c(s2)CCCC3)CC1`, the Percent Effect was -7.73%. With `Cc1c[nH]c(CN2CC[C@@]3(O)CCN(C(=O)C4CCC4)C[C@H]3C2)n1` the figure was 1.37%. In the case of `CC[C@H]1CN2CC[C@H]1C[C@@H]2CNCc1ccc(OC(F)(F)F)cc1`, the Percent Effect worked out at -0.828%.

For the molecule `Cc1nn(C)c(C)c1C1CCCN1C(=O)c1ccc(Cl)o1` (configuration not stated), the Percent Effect was 0%. With `COc1ccc(C(=O)N2CCO[C@H]3[C@@H](OCC4CC4)CC[C@@H]32)cc1F` the figure was -0.755%. With `CC(C)c1nc(CN2CCC(c3ccnn3CCO)CC2)no1` the figure was 61.5%; with `c1cnc(-c2nc(CN3CCn4c(nnc4C4CC4)C3)cs2)nc1`, -3.46%. Turning to `CC(=O)N(C)C(c1cccc(F)c1)c1ccccn1` (configuration not stated), the Percent Effect turned out to be 70.3%. In the case of `O=C(N[C@@H]1CN(C2CCCC2)C[C@@H]2CCCO[C@@H]21)c1cnccn1`, the Percent Effect is -1.79%. With `Cc1ncsc1C(=O)NC1CCN(CCC(N)=O)CC1` the figure was 0.56%.

Source of the values: ChEMBL document CHEMBL3988442, “University of Dundee, Small-Polar-MMV Screening Library” (2021).
